Measured values published in PubChem BioAssay AID651650 (Sanford-Burnham Center for Chemical Genomics, 2012).

target: Neuropilin-1 (Homo sapiens) (UniProt O14786); assay: blockers of CendR peptide binding to NRP-1 – biochemical, FP and AlphaScreen panel, dose response (AID 651650); details: NRP-1 b1b2 / RPARPAR peptide binding, FP or AlphaScreen; run 1, at 100 µM (top of the series)
Sequence (O14786 whole entry, looked up): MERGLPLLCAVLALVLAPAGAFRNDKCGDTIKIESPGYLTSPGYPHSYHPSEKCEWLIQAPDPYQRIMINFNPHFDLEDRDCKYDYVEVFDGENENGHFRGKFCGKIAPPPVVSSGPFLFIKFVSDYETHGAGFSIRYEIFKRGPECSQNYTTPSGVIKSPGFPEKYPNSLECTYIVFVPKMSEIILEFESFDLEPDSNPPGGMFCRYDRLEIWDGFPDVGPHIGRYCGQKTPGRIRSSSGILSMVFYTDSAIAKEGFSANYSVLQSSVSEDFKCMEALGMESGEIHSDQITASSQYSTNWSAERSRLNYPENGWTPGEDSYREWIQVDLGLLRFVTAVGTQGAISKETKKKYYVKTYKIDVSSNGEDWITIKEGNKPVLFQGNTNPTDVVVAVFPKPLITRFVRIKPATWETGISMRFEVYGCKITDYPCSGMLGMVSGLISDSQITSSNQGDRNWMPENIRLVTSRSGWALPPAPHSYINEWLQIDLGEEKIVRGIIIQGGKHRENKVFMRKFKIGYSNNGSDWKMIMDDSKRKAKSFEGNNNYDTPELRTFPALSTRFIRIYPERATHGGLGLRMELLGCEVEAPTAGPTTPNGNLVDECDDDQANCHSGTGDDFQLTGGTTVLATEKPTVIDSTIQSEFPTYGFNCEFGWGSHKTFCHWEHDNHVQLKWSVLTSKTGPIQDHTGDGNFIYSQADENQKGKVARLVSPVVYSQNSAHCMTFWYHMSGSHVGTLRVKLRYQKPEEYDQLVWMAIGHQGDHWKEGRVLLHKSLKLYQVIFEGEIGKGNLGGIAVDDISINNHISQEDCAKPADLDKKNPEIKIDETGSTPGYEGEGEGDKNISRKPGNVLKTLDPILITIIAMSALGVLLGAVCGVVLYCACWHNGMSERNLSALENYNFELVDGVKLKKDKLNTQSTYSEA

Row | SMILES | inhibition
1 | COc1ccc(-c2csc(NCCc3nc4cc(C(=O)NCCCO)ccc4n3Cc3ccc(C)cc3)n2)cc1 | 90.9%
2 | Cc1nc(Nc2ccc(S(N)(=O)=O)cc2)oc1C | 60.3%
3 | CCNC(=O)C1(C)CCCN(C(=O)c2nc(C)oc2C)C1 (stereo unspecified) | 20.1%
4 | Cc1ccc(NC(=S)Nc2cccc3ccccc23)cc1 | 13.4%
5 | CC(=O)Nc1cccc(-c2csc(NCc3ccccc3)n2)c1 | 26.4%
6 | COc1cc(C(=O)NCc2ccccc2)cc(Br)c1OC | -10%
7 | C=CCOc1ccc(C2/C(=C(\O)c3c(C)[nH]c(C(=O)OC)c3C)C(=O)C(=O)N2CCN(C)C)cc1 (stereo unspecified) | 3.64%
8 | O=C(O)CCSc1nnc(COc2cccc3cccnc23)n1-c1ccccc1 | 52.3%
9 | COc1ccc(-c2cc(C)no2)cc1S(=O)(=O)NCc1cccc(C)c1 | 23.2%
10 | O=C(c1ccco1)N1CCN(C(=O)c2ccccc2OC(=O)C23CC4CC(CC(C4)C2)C3)CC1 | 74.6%
11 | O=C(CSc1nc2ccc(Cl)cc2[nH]1)NCCc1ccccc1 | 18.8%
12 | COc1ccc(C(=O)N2CCC(C(=O)NCc3ccccn3)CC2)cc1 | 20.9%
13 | CC(C)C[C@@H](COc1ccccc1)N1CCN(CCc2ccccc2)CCC1=O | 46.6%
14 | CCOC(=O)C1=CCN(S(=O)(=O)c2ccccc2Br)C1c1ccccc1 (stereo unspecified) | 35.1%
15 | COc1ccc(CN2C(=O)c3ccccc3C2=O)cc1C(=O)Nc1ccccc1N1CCOCC1 | 30%
16 | CCOc1ccc(C2CC(c3ccc(CC)cc3)n3nc(N)nc3N2)cc1 (stereo unspecified) | 4.44%
17 | Cc1ccsc1C(=O)N1CCCC(CO)(Cc2ccccc2F)C1 (stereo unspecified) | 17.8%
18 | CCN(C[C@H]1N[C@@](CC)(C(=O)OC)[C@H]2C(=O)N(C)C(=O)[C@@H]12)S(=O)(=O)c1ccc(OC)cc1 | 30.5%
19 | CCOC(=O)CNc1ccc2c(c1)OCO2 | 82.2%
20 | N/C(CSc1ccc(Cl)cc1)=N\S(=O)(=O)c1ccc(Cl)cc1 | 37.6%
21 | O=C1CSC(c2cn(-c3ccccc3)nc2-c2cccs2)N1CC1CCCO1 (stereo unspecified) | 73.3%
